Growth data for 27 molecules are collected here from PubChem BioAssay (NCI).

Molecules are shown by their SMILES. The panel holds about 83,000 compounds, 20% with a hit somewhere; the sample as a whole holds those more often.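 Method: cells in 96-well plates; compound added at one concentration; 48 h incubation; percent growth measured; values under 10 scored active.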 Activity calls are given as the source filed them.

The subject of the test is HCT-15 colon. The experiment in a line: NCI-60 one-dose screen, 48 h (100 = growth as untreated, 0 = no growth, -100 = all killed). The following applies: 10 µM unless noted.
In the case of `O=c1c2cccc3c(N4CCCC4)ccc(c32)c2nc3ccccc3n12`, the growth was 78.6% (inactive).

`OB1OCc2cc(/C=C/c3cccc(C(F)(F)F)c3)ccc21`: the growth is 17.8% (inactive).

`O=C(/C=C/c1ccccc1)Nc1ncc(Cc2ccccc2Cl)s1`: the growth is 16% (inactive).

On to `CN(C)CCNC(=O)c1ccc(-c2nc3ccc4[nH]ncc4c3c3c2C2CCC3C2)cc1` (configuration not stated), for which the growth is 41.8% (inactive).

As to `COC12C=C/C(=C(/C(=O)OCc3ccncc3)C(=O)CCCCCCCCC3(OC)C=C/C(=C(/C(=O)OCc4ccncc4)C(=O)CCCCCCCC1)O3)O2`, the growth is -57.7% (active).

Consider `O=C(/C=C/c1cccc(Cl)c1)c1cccc(OCCCOc2cccc(C(=O)/C=C/c3cccc(Cl)c3)c2)c1`, for which the growth was 98.1% (inactive).

For `CCn1c(SCC(=O)N/N=C(\C)c2ccc(Cl)cc2)nc2c1c(=O)n(C)c(=O)n2C`, the growth is 104% (inactive).

As for `Cc1ccc(C[P+](c2ccccc2)(c2ccccc2)c2ccccc2)cc1`, the growth was 82.5% (inactive).

`Clc1ccc2c(NC3CCC(N4CCOCC4)CC3)ccnc2c1` (configuration not stated): the growth is 93.5% (inactive).

Turning to `Cc1ccc(C2=Nc3c(N)ncnc3NC(c3cccc(Nc4ccnc5cc(C(F)(F)F)ccc45)c3)C2)cc1` (configuration not stated), the growth is 6.14% (active).

For `COc1ccc(-c2noc(C(=O)O)c2-c2cc(OC)c(OC)c(OC)c2)cc1`, the growth is 30.4% (inactive).

With `CCOC(=O)c1nn(-c2ccc(S(N)(=O)=O)cc2)c2nc(C)cc(=O)n12`, the growth was 108% (inactive).

For the molecule `CCSC(SCC)c1ccc(Cl)cc1`, the growth was 108% (inactive).

`CSc1nc2ccccc2cc1/C=C1/C=C(c2ccccc2)NC1=O`: the growth was 41.3% (inactive).

`COC1/C=C/OC2(C)Oc3c(C)c(O)c4c(O)c(c(/C=N/Nc5ccc([N+](=O)[O-])cc5[N+](=O)[O-])c(O)c4c3C2=O)NC(=O)C(C)=C/C=C/C(C)C(O)C(C)C(O)C(C)C(OC(C)=O)C1C` (configuration not stated): the growth is 41.6% (inactive).

Take `O=C1C(Cl)=C(Nc2ccc(S(=O)(=O)N3CCOCC3)cc2)C(=O)c2ccccc21`: the growth is 36.2% (inactive).

As to `c1csc(-c2ccc(CNc3c4ccccc4nc4ccccc34)cc2)c1`, the growth was -66.2% (active).

As for `Nc1ncc(-c2ccc3ncnc(Nc4cccc(Cl)c4)c3c2)cn1`, the growth was 38.8% (inactive).

For the molecule `CCOC(=O)C#Cc1c(C(=O)OCC)nnn1Cc1ccc([N+](=O)[O-])cc1`, the growth is -20% (active).

`O=C(CSc1nc2ccc([N+](=O)[O-])cc2[nH]1)Nc1ccc([N+](=O)[O-])cc1`: the growth was 22.9% (inactive).

For the molecule `CC(C)(Sc1cc(C(C)(C)C)c(OC(=O)CCCC(=O)O)c(C(C)(C)C)c1)Sc1cc(C(C)(C)C)c(OC(=O)CCCC(=O)O)c(C(C)(C)C)c1`, the growth was 7.28% (active).

As to `O=C(N(c1ccccc1)c1ccccc1)n1cc(I)c2nc(Cl)nc(Cl)c21`, the growth is 30.6% (inactive).

`NC(=O)CSc1oc(-c2ccccc2)nc1S(=O)(=O)c1ccc(Br)cc1`: the growth is 90.6% (inactive).

Regarding `COc1ccc(/C=C/C(=O)c2cc3c(N)c(C(=O)Nc4cccc5ccccc45)sc3nc2C)cc1`, the growth is 44.1% (inactive).

As for `Nc1ncnc2c1c(-c1cccc(Cl)c1)nn2CC(=O)N1CCOCC1`, the growth is 101% (inactive).

With `CC(=O)O[C@H]1CC2CCC3C(CC[C@@]4(C)C3C[C@H]([N+]3(C)CCCCC3)[C@@H]4OC(C)=O)[C@@]2(C)C[C@@H]1N1CCCCC1` (some centres not stated), the growth was 118% (inactive).

Take `c1ccc(Cn2cc3c(c2)-c2oncc2CC3)cc1`: the growth was 26.2% (inactive).
